From PubChem BioAssay (Tox21)
Records with an inconclusive call do not appear. Calls of active or inactive are those of the source. Unless noted, calls follow the shape of the dose curve; as a rule, active = well fitted curve in the direction sought with a large enough effect in the repeat runs; inconclusive = weak or mixed curves; inactive = no such curve, though single readings can be large; an effect the other way counts as inactive or inconclusive.

Columns and labels:
[1] = qHTS assay to identify small molecule agonists of the RXR signaling pathway - cell viability counter screen (AID 1159529);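 also: HEK 293T cells carrying an RXR-alpha UAS beta-lactamase reporter; series mostly up to about 77 µM; nearly all actives have a fitted effect of over 50% in size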
How it was run: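 RXR-alpha-UAS-bla HEK 293T cells in medium with 2% charcoal-stripped FBS were preincubated 5 hr, then exposed to compounds for 16 hr at 37 C. Viability was read as CellTiter-Glo luminescence after 30 min at room temperature.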

[2] = qHTS assay to identify small molecule antagonists of the retinoid acid receptor (RAR) signaling pathway - cell viability counter screen (AID 1159551); also: nearly all actives have a fitted effect of over 35% in size
How it was run: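 Cells (C3RL4) are plated, incubated overnight, dosed with compound in DMSO, then given retinol at 1 uM final. After 6 h at 37 C, CellTiter-Glo is added and luminescence read following 30 min at room temperature.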

[3] = qHTS assay to identify small molecule antagonists of the retinoic acid receptor (RAR) signaling pathway (AID 1159552; also: nearly all actives have a fitted effect of over 50% in size)
How it was run: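 RARE-luc C3RL4 cells; cpds + 1 uM (final) retinol, 6 hr, 37 C/5% CO2; luciferase reagent, 30 min RT, luminescence readout. Inhibitors of retinol-driven signal scored.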

[4] = qHTS assay to identify small molecule agonists of the retinoic acid receptor (RAR) signaling pathway (AID 1159553)
How it was run: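 Seed C3RL4 reporter cells at 1,000 per well and incubate overnight at 37 C. Add compounds in DMSO, incubate 6 hr. Add luciferase reagent, wait 30 min at room temperature, read luminescence.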

[5] = qHTS assay to identify small molecule antagonists of the estrogen related receptor (ERR) signaling pathway from Tox21 library - cell viability counter screen (AID 1224834); also: nearly all actives have a fitted effect of over 30% in size
How it was run: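 ERR cells, 2,000/well; 6 h settle at 37 C/5% CO2; pin-tool compound transfer in DMSO; 17.5 h at 37 C; CellTiter-Fluor, 30 min; fluorescence intensity.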

[6] = target: Luciferin 4-monooxygenase (Photinus pyralis) (UniProt P08659); test: qHTS assay to identify small molecule inhibitors of firefly luciferase (AID 1224835); also: series mostly up to about 120 µM; nearly all actives have a fitted effect of over 25% in size
How it was run: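 Biochemical qHTS: compounds run as interplate titrations against purified firefly enzyme, with D-luciferin and ATP each at its KM concentration. Light output recorded by CCD imaging.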

[7] = qHTS assay to identify small molecule agonists of the constitutive androstane receptor (CAR) signaling pathway - cell viability counter screen (AID 1224836); also: series mostly up to about 92 µM; nearly all actives have a fitted effect of over 45% in size
How it was run: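 HepG2 cells stably carrying hCAR and a CYP2B6-2.2kb reporter were plated 4 h, then given compounds at 15 concentrations plus PK11195 (final 0.75 uM). After 23 h at 37 C, viability was read by CellTiter-Fluor fluorescence.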

[8] = qHTS assay to identify small molecule antagonists of the constitutive androstane receptor (CAR) signaling pathway - cell viability counter screen (AID 1224837); also: series mostly up to about 92 µM; nearly all actives have a fitted effect of over 45% in size
How it was run: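 Viability was measured with CellTiter-Fluor in a HepG2 line carrying stably transfected hCAR and a CYP2B6-2.2kb construct. Cells were exposed for 23 hr at 37 C to 15 compound concentrations with 50 nM CITCO as agonist.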

[9] = target: Nuclear receptor subfamily 1 group I member 3 (Homo sapiens) (UniProt Q14994); test: qHTS assay to identify small molecule antagonists of the constitutive androstane receptor (CAR) signaling pathway (AID 1224838);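 also: HepG2 cells stably expressing hCAR with CYP2B6 luciferase reporter stimulated by CITCO; nearly all actives have a fitted effect of over 40% in size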
How it was run: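 Antagonist mode used CITCO at a final 50 nM to activate CAR in human hepatoma HepG2 cells carrying stable hCAR and a 2.2 kb CYP2B6 promoter-luciferase construct. Compounds were tested at 15 concentrations over 24 h, with luminescence as the end point.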

[10] = qHTS assay to identify small molecule antagonists of the estrogen related receptor signaling pathway with the pleiotropic PPARgamma coactivator (PGC) from Tox21 10K library - cell viability counter screen (AID 1224840; active = well fitted cell-killing curve with a large enough effect in the repeat runs, not every such curve was filed as active; also: nearly all actives have a fitted effect of over 40% in size)
How it was run: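 Multiplexed viability counter screen in the PGC/ERR cell line: cells treated with DMSO-dissolved compounds for 17.5 hours at 37 C, then viability measured as CellTiter-Fluor fluorescence.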

[11] = target: Thyrotropin receptor (Homo sapiens) (UniProt P16473); test: qHTS assay to identify small molecule agonists of the thyroid stimulating hormone receptor (TSHR) signaling pathway (AID 1224843; calls by dose curve; also: nearly all actives have a fitted effect of over 45% in size)
How it was run: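 HEK293/TSHR, 800 cells/well; cpd 30 min RT; add cAMP-d2 + anti-cAMP-cryptate, 1 h RT; fluorescence read on plate reader. 15-pt titration, n=3.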

[12] = qHTS assay to identify small molecule agonists of the hypoxia (HIF-1) signaling pathway - cell viability counter screen (AID 1224844; calls by dose curve; also: nearly all actives have a fitted effect of over 50% in size)
How it was run: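 Cytotoxicity was measured in parallel with the HRE-driven beta-lactamase readout: after 17 hrs of compound exposure at 37C, HRE-bla ME-180 cells received CellTiter-Glo and luminescence was recorded 30 min later.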

[13] = qHTS assay to identify small molecule antagonists of the estrogen related receptor signaling pathway with the pleiotropic PPARgamma coactivator (PGC) from Tox21 10K library (AID 1224841; call rule not given here; also: series mostly up to about 92 µM; actives are mostly falling curves and most rising ones were filed inactive; nearly all actives have a fitted effect of over 50% in size)
How it was run: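 Steps: plate 2,000 PGC/ERR cells per well; incubate 6 h at 37 C with 5% CO2; transfer compounds from DMSO stocks by pin tool; incubate 18 h at 37 C; add One-Glo; measure luminescence 30 min later.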

[14] = qHTS assay to identify small molecule agonists of the estrogen related receptor signaling pathway with the pleiotropic PPARgamma coactivator (PGC) from Tox21 10K library (AID 1224842); also: nearly all actives have a fitted effect of over 15% in size
How it was run: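 PGC/ERR reporter cell line, 2,000 cells per well, incubated 6 h at 37 C before 23 nL compound in DMSO was added. After 18 h at 37 C, One-Glo luminescence read following 30 min at room temperature.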
% is scaled to controls: 0 for no effect and ±100 for the full control effect.

Nuclear receptor subfamily 1 group I member 3 (Homo sapiens), sequence (Q14994 whole entry, looked up): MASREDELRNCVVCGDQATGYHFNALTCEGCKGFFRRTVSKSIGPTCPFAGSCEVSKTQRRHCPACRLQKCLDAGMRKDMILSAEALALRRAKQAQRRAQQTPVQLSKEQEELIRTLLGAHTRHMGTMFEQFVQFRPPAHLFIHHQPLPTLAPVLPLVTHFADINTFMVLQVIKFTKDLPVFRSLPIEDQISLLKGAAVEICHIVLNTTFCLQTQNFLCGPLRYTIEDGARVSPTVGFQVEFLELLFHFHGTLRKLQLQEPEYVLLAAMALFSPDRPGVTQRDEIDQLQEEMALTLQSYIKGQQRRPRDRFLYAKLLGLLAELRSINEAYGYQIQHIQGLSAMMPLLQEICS
Thyrotropin receptor (Homo sapiens), sequence (P16473 whole entry, looked up): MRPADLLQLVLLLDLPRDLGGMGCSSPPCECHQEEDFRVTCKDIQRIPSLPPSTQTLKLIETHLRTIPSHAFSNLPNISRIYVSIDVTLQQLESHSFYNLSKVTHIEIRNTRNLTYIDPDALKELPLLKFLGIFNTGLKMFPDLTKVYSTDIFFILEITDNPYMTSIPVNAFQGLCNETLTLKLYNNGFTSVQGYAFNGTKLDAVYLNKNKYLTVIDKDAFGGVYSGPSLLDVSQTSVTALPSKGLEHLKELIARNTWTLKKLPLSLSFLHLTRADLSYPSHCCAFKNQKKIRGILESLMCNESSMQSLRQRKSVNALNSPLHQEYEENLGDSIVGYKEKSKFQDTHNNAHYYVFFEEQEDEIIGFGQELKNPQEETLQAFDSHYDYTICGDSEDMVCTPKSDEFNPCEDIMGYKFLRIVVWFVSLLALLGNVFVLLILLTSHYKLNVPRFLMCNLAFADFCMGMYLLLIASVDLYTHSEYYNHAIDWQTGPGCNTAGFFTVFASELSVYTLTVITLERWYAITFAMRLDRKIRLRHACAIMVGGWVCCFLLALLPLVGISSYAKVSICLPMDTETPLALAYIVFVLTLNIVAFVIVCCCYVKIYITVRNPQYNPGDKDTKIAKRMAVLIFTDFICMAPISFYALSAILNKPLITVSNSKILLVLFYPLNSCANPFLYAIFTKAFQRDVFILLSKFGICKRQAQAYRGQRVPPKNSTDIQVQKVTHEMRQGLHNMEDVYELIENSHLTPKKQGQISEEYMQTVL
Luciferin 4-monooxygenase (Photinus pyralis), sequence (P08659 whole entry, looked up): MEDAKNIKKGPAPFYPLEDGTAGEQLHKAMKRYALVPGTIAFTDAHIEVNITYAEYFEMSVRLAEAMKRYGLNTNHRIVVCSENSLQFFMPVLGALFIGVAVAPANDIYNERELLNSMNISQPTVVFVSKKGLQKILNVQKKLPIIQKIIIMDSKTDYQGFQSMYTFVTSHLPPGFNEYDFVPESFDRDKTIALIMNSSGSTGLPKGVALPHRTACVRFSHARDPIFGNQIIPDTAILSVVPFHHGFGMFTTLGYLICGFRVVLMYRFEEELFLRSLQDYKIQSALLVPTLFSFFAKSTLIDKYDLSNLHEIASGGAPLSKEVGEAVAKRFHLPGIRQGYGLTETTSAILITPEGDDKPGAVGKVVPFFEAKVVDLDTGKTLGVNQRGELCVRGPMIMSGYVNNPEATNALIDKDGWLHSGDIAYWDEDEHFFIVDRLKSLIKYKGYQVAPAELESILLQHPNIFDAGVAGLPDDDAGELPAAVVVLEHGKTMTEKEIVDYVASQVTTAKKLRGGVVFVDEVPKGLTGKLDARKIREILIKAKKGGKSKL

O=C(Cl)C(Cl)(Cl)Cl
inactive: Potency [1] | Potency [2] | Potency [3] | Potency [4] | Potency [5] | Potency [6] | Potency [7] | Potency [8] | Potency [9] | Potency [10] | Potency [11]

CCOc1cc(OP(=S)(OC)OC)nc(CC)n1
inactive: Potency [1] | Potency [2] | Potency [3] | Potency [4] | Potency [5] | Potency [6] | Potency [7] | Potency [8] | Potency [10] | Potency [11] | Potency [12]

CCC1(c2ccccc2)CCC(=O)NC1=O (centres undefined)
inactive: Potency [1] | Potency [2] | Potency [3] | Potency [4] | Potency [5] | Potency [6] | Potency [7] | Potency [8] | Potency [10] | Potency [11] | Potency [12]

CN1COCN(Cc2cnc(Cl)s2)/C1=N\[N+](=O)[O-]
inactive: Potency [1] | Potency [2] | Potency [3] | Potency [4] | Potency [5] | Potency [6] | Potency [7] | Potency [8] | Potency [10] | Potency [11] | Potency [12]

CNC(=O)Oc1cc(C)c(N(C)C)c(C)c1
inactive: Potency [1] | Potency [2] | Potency [3] | Potency [4] | Potency [5] | Potency [6] | Potency [7] | Potency [8] | Potency [10] | Potency [13] | Potency [14] | Potency [12]

Cc1ccc2c(c1)C1CN(C)CCC1N2 (centres undefined)
inactive: activity change, negative = cytotoxicity [1] -17.4% [at 15.8 µM] | activity change, negative = cytotoxicity [2] 2.36% [at 19 µM] | activity, negative = inhibition [3] -12.3% [at 19 µM] | Potency [4] | viability change, negative = cytotoxic [5] 8.02% [at 19 µM] | activity change, negative = inhibition [6] -0.519% [at 23.6 µM] | viability change, negative = cytotoxic [7] 3.2% [at 19 µM] | activity change, negative = cytotoxicity [8] 1.97% [at 19 µM] | activity, negative = inhibition [9] 51% [at 19 µM] | activity, negative = inhibition [13] -1.31% [at 19 µM] | activation [14] -0.364% [at 19 µM] | activation [11] 15.7% [at 19 µM] | activity change, negative = cytotoxicity [12] -1.4% [at 15.8 µM]

CC(C)(N)Cc1ccccc1Cl
inactive: Potency [1] | Potency [2] | Potency [3] | Potency [4] | Potency [5] | Potency [6] | Potency [7] | Potency [8] | Potency [10] | Potency [13] | Potency [14] | Potency [11] | Potency [12]

Cc1cc(OC(=O)N(C)C)nn1C(=O)N(C)C
inactive: Potency [1] | Potency [2] | Potency [3] | Potency [4] | Potency [5] | Potency [6] | Potency [7] | Potency [8] | Potency [9] | Potency [10] | Potency [11] | Potency [12]

CN(C)CCN(C)C
inactive: Potency [1] | Potency [2] | Potency [3] | Potency [4] | Potency [5] | Potency [6] | Potency [7] | Potency [8] | Potency [13] | Potency [14] | Potency [11] | Potency [12]

CN1C(=O)COc2c(C(=O)NC3CN4CCC3CC4)cc(Cl)cc21 (centres undefined)
inactive: Potency [1] | Potency [2] | Potency [3] | Potency [4] | Potency [5] | Potency [6] | Potency [7] | Potency [8] | Potency [9] | Potency [10] | Potency [11] | Potency [12]

COP(=O)(O)OC
inactive: Potency [1] | Potency [2] | Potency [3] | Potency [4] | Potency [5] | Potency [6] | Potency [7] | Potency [9] | Potency [10] | Potency [11] | Potency [12]
